Results filed as inconclusive are left out. Entries that show only a call come without a potency. Calls of active or inactive are those of the source. Calls follow the shape of the dose curve; as a rule, active = well fitted activation curve with a large enough effect; inconclusive = small, poorly fitted or top-dose-only effect; inactive = flat fitted curve, though single readings scatter.

The nature of the assay: qHTS for Inhibitors of Cell Surface uPA Generation: Confirmatory Assay for Cherry-picked Compounds. The conditions noted are these: cell surface uPA activity generation, qHTS confirmation; series mostly up to 115 µM. The gist of the method:
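RAW 264.7 cells at 4000/well, incubated overnight, then treated with compounds. After 24 h at 37 C, viability was read by ATPlite luminescence. An increase in signal indicates blocked uPA-dependent LF entry.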
As for `Cc1ccc(NC(=O)c2ccc(=O)[nH]n2)cc1S(=O)(=O)Nc1ccccc1Cl`, the Potency result was “inactive”.
With `CCN1CCCCC(=N/O)/C(=N/O)CCCC1` the entry was “inactive”.
With `COCc1cc(C)nc2sc(C(=O)Nc3nccs3)c(N)c12` the entry was “inactive”.
In the case of `COc1ccccc1CNC(=O)CCn1c(=O)oc2ccccc21` it was “inactive”; in that of `O=C(O)c1ccccc1/C=N/NC(=S)NC1CCCCC1`, “inactive”.
For the compound `COc1ccc(CNC(=O)C2CCC(CNS(=O)(=O)c3ccc(C)cc3)CC2)cc1` (centres undefined), the Potency result is “inactive”.
As for `Cc1cc(C)n2nc(CNS(=O)(=O)c3ccc(F)c(C)c3)nc2n1`, the Potency entry is “inactive”.
With `CS(=O)(=O)N1CCC(C(=O)Nc2ccccc2)CC1` the entry was “inactive”.
With `Cc1nc2nc(C)c(NS(=O)(=O)c3ccc(Cl)cc3)c(=O)n2[nH]1` the entry was “inactive”; with `CC(=O)c1cccc(NC(=O)N2C3CCC2CC(O)(c2cccnc2)C3)c1` (centres undefined), “inactive”.
For `O=[N+]([O-])c1ccc(SCc2ccncc2)nc1`, the Potency entry was “inactive”.
With `CCNC(=S)NNC(=O)c1ccncc1` the entry was “inactive”; with `O=C(NCc1ccc(F)cc1)c1cc(S(=O)(=O)N2CCCCC2)ccc1N1CCOCC1`, “inactive”.
In the case of `CN(C)S(=O)(=O)c1ccc(NC(=O)COC(=O)CC2CC3CCC2C3)cc1` (centres undefined) it was “inactive”.
In the case of `O=C(CSc1ccc([N+](=O)[O-])cn1)Nc1nccs1` it was “inactive”; in that of `CCOC(=O)C1CCN(C(=O)COC(=O)c2c(C)c(CC)nc3ccccc23)CC1`, “inactive”.
Turning to `COCCn1nnnc1C(C(C)C)N1CCCC(C)C1` (centres undefined), the Potency entry was “inactive”.
With `CCN(CC(=O)Nc1c(F)cccc1F)C(=O)c1ccc(-c2ccc(C(C)=O)cc2)o1` the entry was “inactive”; with `CC(C)NC(=O)CN1CCC(c2nc3ccccc3[nH]2)CC1`, “inactive”.
In the case of `OCC[C@@H]1C[C@H](O)[C@@H](O)[C@]2(OCCc3ccccc32)O1` it was “inactive”.
`COc1cc(/C=N/NC(=O)c2cc(-c3ccco3)nc3ccccc23)cc(OC)c1O`: the Potency result is “inactive”.
In the case of `Cc1ccc(C(O)(COC(=O)C(C)C)COC(=O)C(C)C)c(O)c1` it was “inactive”.
With `COc1ccccc1NS(=O)(=O)c1cc(NC(=O)CCc2nc3ccccc3c(=O)[nH]2)ccc1C` the entry was “inactive”; with `CCOC(=O)C1=CC[C@@H](c2cc3ccc(OC)cc3n2C)N(S(=O)(=O)c2ccc(C)cc2)[C@H]1C(=O)OCC`, “inactive”; with `CC(=O)Oc1ccc(OC(C)=O)c(SCCCCCCl)c1`, “inactive”.
In the case of `O=C1C[C@@H]2CCN3C(=O)CCC[C@@H]([C@H]23)[C@H]1Cc1ccccc1` it was “inactive”.
`COc1ncnc(NS(=O)(=O)c2ccc(N)cc2)c1OC`: the Potency result was “inactive”.
Consider `Cn1c(CN2CCCC2)nc2cc(NC(=O)COc3ccccc3)ccc21`, for which the Potency entry was “inactive”.
As for `COc1cc(N/C(N)=N/c2nc(C)cc(C)n2)cc(OC)c1`, the Potency entry is “inactive”.
`Cc1ccc(C)c(NC(=O)CCN2CCN(c3ccccc3F)CC2)c1`: the Potency entry is “inactive”.
Consider `COc1ccc(NC(=O)/C(N=Nc2cc(S(=O)(=O)Nc3ccc(OC)cc3)ccc2OC)=C(\C)O)cc1`, for which the Potency entry is “inactive”.
Regarding `CC1(C(=O)OCC(=O)Nc2ccc(Cl)cn2)CC1(Cl)Cl` (centres undefined), the Potency result was “inactive”.
In the case of `COCCN(C(=O)c1ccc(OC2CCN(S(=O)(=O)N(C)C)CC2)cc1)C(C)C` it was “inactive”.
With `Cn1c(SCC(=O)NNC(=O)c2ccc(Br)cc2)nnc1-c1cccnc1` the entry was “inactive”; with `COc1ccc(C(c2sc3nc(C)nn3c2O)N2CCC(C(N)=O)CC2)cc1OC` (centres undefined), “inactive”.
With `O=C(N/N=C/c1cccnc1)c1ccccc1[N+](=O)[O-]` the entry was “inactive”; with `Cc1ccc2cccc(OCCCOc3ccccc3CO)c2n1`, “inactive”.
As to `CC1(C)CC(CCC(=O)NC(=S)Nc2ccccc2Cl)C(=O)O1` (centres undefined), the Potency result was “inactive”.
Consider `CCn1c(CNc2ccc(F)cc2)nnc1SCC(=O)Nc1ccccc1OC`, for which the Potency result was “inactive”.

Values taken from PubChem BioAssay AID720519 (National Center for Advancing Translational Sciences (NCATS), 2013).
